For test [1], the system named is Jurkat. As to the kind of experiment: mean cell size (FSC-A) relative to DMSO control (fraction of control); higher = larger cells. Particulars: 48 h. A digest of the protocol: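 Jurkat cells at 600 cells/µl were incubated for 1 h and then treated for 48h with the Enzo Screen-Well FDA Approved Drug Library v2.0 at 25µM, with DMSO at 0.9% (v/v) final. Compounds that reduced counts below 20% of controls were retested in 10-fold dilutions down to 25nM. Cell count and mean cell size, taken as forward scatter area, were measured by flow cytometry relative to solvent-only controls. Each plate carried 6-12 controls, and values are means of 3 biological replicates.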

The test system of test [2] is Jurkat. As to the kind of experiment: cell count relative to DMSO control (fraction of control); higher = more cells (less growth inhibition). The conditions noted are these: 48 h.

Where a name gives a salt, the structure may show the parent alone. ± gives the standard deviation.

Regarding `Cc1ccc(N(CC2=NCCN2)c2cccc(O)c2)cc1` [Phentolamine·HCl] (concentration: 25 µM), the mean cell size in test [1] worked out at 1.09 ± 0.072. The compound further came in with a cell count in test [2] of 0.612 ± 0.16.
In the case of `Cc1ccc(NC(=O)c2ccc(CN3CCN(C)CC3)cc2)cc1Nc1nccc(-c2cccnc2)n1` [Imatinib Mesylate] (concentration: 25 µM), the mean cell size in test [1] was 0.968 ± 0.032. Besides, the cell count in test [2] came out at 0.589 ± 0.07.
The like results for `CC1=C(C/C=C(\C)CCC[C@H](C)CCC[C@H](C)CCCC(C)C)C(=O)c2ccccc2C1=O` [Phytonadione] (concentration: 25 µM) were, in that order, 0.986 ± 0.024 and 0.886 ± 0.1.
Taken in the same sequence, the figures for `Cc1cccc(Nc2ccncc2S(=O)(=O)NC(=O)NC(C)C)c1` [Torsemide] (concentration: 25 µM) were 1.01 ± 0.052 and 0.866 ± 0.042.
The like results for `OC(CNCC(O)C1CCc2cc(F)ccc2O1)C1CCc2cc(F)ccc2O1` (stereo not drawn) [Nebivolol·HCl] (concentration: 25 µM) were, in that order, 1.15 ± 0.094 and 0.483 ± 0.11.
`CN(C)CCc1c[nH]c2ccc(Cn3cncn3)cc12` [Rizatriptan Benzoate] (concentration: 25 µM) returned a mean cell size in test [1] of 1.02 ± 0.039. The cell count in test [2] was 0.844 ± 0.01.
The like results for `C[C@@H](O)[C@H]1C(=O)N2C(C(=O)O)=C(S[C@@H]3CN[C@H](C(=O)N(C)C)C3)[C@H](C)[C@H]12` [Meropenem] (concentration: 25 µM) were, in that order, 0.944 ± 0.015 and 0.939 ± 0.078.
With `CSc1ccc2c(c1)N(CCC1CCCCN1C)c1ccccc1S2` (stereo not drawn) [Thioridazine·HCl] (concentration: 2.5 µM), the mean cell size in test [1] was 1.08 ± 0.014. In test [2], this compound gave a cell count of 0.646 ± 0.18.
The like results for `CCCCNc1cc(C(=O)O)cc(S(N)(=O)=O)c1Oc1ccccc1` [Bumetanide] (concentration: 25 µM) were, in that order, 0.952 ± 0.015 and 0.863 ± 0.022.
Taken in the same sequence, the figures for `CCCCC[C@H](O)/C=C/[C@H]1[C@H](O)CC(=O)[C@@H]1CCCCCCC(=O)O` [Alprostadil] (concentration: 25 µM) were 0.872 ± 0.0094 and 0.73 ± 0.12.
In test [1], `Cc1onc(-c2c(Cl)cccc2Cl)c1C(=O)N[C@@H]1C(=O)N2[C@@H]1SC(C)(C)[C@@H]2C(=O)O` [Dicloxacillin·Na Salt Monohydrate] (concentration: 25 µM) yielded a mean cell size of 0.939 ± 0.0097. Besides, the cell count in test [2] stood at 1.07 ± 0.06.
Taken in the same sequence, the figures for `CNC(=C[N+](=O)[O-])NCCSCc1csc(CN(C)C)n1` [Nizatidine] (concentration: 25 µM) were 0.976 ± 0.011 and 0.809 ± 0.02.
`Cc1nnc(C(C)C)n1C1C[C@H]2CC[C@@H](C1)N2CC[C@H](NC(=O)C1CCC(F)(F)CC1)c1ccccc1` (stereo in doubt) [Maraviroc] (concentration: 25 µM) came in with a mean cell size in test [1] of 1 ± 0.044. The compound further displayed a cell count in test [2] of 0.668 ± 0.062.
The like results for `C1N2CN3CN1CN(C2)C3` [Methenamine Hippurate] (concentration: 25 µM) were, in that order, 1.03 ± 0.063 and 0.89 ± 0.1.
The like results for `CC(=O)N[C@@H](CS)C(=O)O` [Acetylcysteine] (concentration: 25 µM) were, in that order, 1.02 ± 0.059 and 0.772 ± 0.059.
Taken in the same sequence, the figures for `Cc1ccc(Cl)c(Nc2ccccc2C(=O)O)c1Cl` [Meclofenamate·Na] (concentration: 25 µM) were 0.903 ± 0.031 and 0.293 ± 0.032.
In the case of `CC(C)(C)NC[C@H](O)COc1cccc2c1CCCC2=O` [Levobunolol·HCl] (concentration: 25 µM), in test [1], the mean cell size was found to be 0.964 ± 0.056. Moreover, the cell count in test [2] stood at 1.11 ± 0.03.
The like results for `Nc1ccn([C@@H]2O[C@H](CO)[C@@H](O)C2(F)F)c(=O)n1` [Gemcitabine·HCl] (concentration: 25 nM) were, in that order, 1.12 ± 0.024 and 0.427 ± 0.09.
On to `O=C(O)Cc1ccccc1Nc1c(Cl)cccc1Cl` [Diclofenac·Na Salt] (concentration: 25 µM), for which, in test [1], the mean cell size was found to be 0.978 ± 0.039. The cell count in test [2] came out at 0.725 ± 0.073.
In turn, `Cc1ccsc1C(=CCCN1CCC[C@@H](C(=O)O)C1)c1sccc1C` [Tiagabine·HCl] (concentration: 25 µM) registered a mean cell size in test [1] of 0.936 ± 0.064. This compound showed a cell count in test [2] of 0.839 ± 0.013.
In turn, `CC(COc1ccccc1)N(CCCl)Cc1ccccc1` (stereo not drawn) [Phenoxybenzamine·HCl] (concentration: 25 µM) returned a mean cell size in test [1] of 0.965 ± 0.021. The same compound showed a cell count in test [2] of 0.746 ± 0.08.
Taken in the same sequence, the figures for `CCCNC(C)C(=O)Nc1ccccc1C` (stereo not drawn) [Prilocaine·HCl] (concentration: 25 µM) were 1 ± 0.022 and 0.693 ± 0.13.
Taken in the same sequence, the figures for `CO[C@H]1/C=C/O[C@@]2(C)Oc3c(C)c(O)c4c(O)c(c(/C=N/N5CCN(C6CCCC6)CC5)c(O)c4c3C2=O)NC(=O)/C(C)=C\C=C\[C@H](C)[C@H](O)[C@@H](C)[C@@H](O)[C@@H](C)[C@H](OC(C)=O)[C@@H]1C` [Rifapentine] (concentration: 25 µM) were 0.887 ± 0.025 and 0.275 ± 0.088.
The like results for `NC(N)=Nc1nc(CSCC/C(N)=N/S(N)(=O)=O)cs1` [Famotidine] (concentration: 25 µM) were, in that order, 0.979 ± 0.035 and 1.19 ± 0.12.

(Values after the supplement of paper PMC4709259.)
